The text below walks through data of PubChem BioAssay.

Structures are written as SMILES. The source made the active and inactive calls. Unless noted, how the calls were made is not given here.

Experiment [1] can be described thus: anti-His antibody binders, primary screen, artefact control for SMM control protein annotation, biochemical, small-molecule microarray, 635 nm fluorescence (AID 1128).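 Further: score merges feature fluorescence with signal-to-noise for each printed compound spot.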 The settings on record: anti-His Alexa647 antibody binding, higher = more signal.
Experiment [2] deals with Human papillomavirus type 1a E7 protein (residues 1-88). In words: HPV1a E7 small-molecule binders, primary screen, biochemical, small-molecule microarray, residues 1-88, 635 nm (AID 1129). The settings on record: small-molecule microarray binding, fluorescence 635 nm; higher = more signal.
For experiment [3], the target named is Focal adhesion kinase 1 (Homo sapiens) (UniProt Q05397). In words: small-molecule microarray binders of FAK, primary screen, biochemical, 635/667 nm fluorescence, BSA, DTT (AID 1130).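 Further: composite of spot emission at 667 nm and signal to noise over triplicate slides.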 To be noted: PTK2 binding, 635 nm fluorescence, higher = more signal.
For experiment [4], the system named is Fibrinogen (Alexa647-labelled). In words: fibrinogen binders on compound microarrays, profiling panel, artefact control for SMM control-protein annotation, biochemical, small-molecule microarray, 635/667 nm fluorescence (AID 1131).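 Further: z-score merges 667 nm fluorescence with per-spot signal-to-noise over triplicate slides.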 The settings on record: fibrinogen-A647 binding fluorescence, higher = more signal.
In experiment [5] the target is Follistatin (Homo sapiens) (UniProt P19883). In words: follistatin binders on small-molecule microarrays, primary screen, biochemical, small-molecule microarray, 635/667 nm fluorescence (AID 1132). The settings on record: FST binding, 635 nm fluorescence, higher = more signal.
For experiment [6], the target named is Fibroblast growth factor 2 (Homo sapiens) (UniProt P09038). In words: FGF2 binders on small-molecule microarrays, primary screen, biochemical, small-molecule microarray, 635/667 nm fluorescence (AID 1133). To be noted: small-molecule microarray binding, FGF2, fluorescence 635/667; higher = more signal.
Experiment [7] in a line: mitochondrial membrane potential change in A549 cells, profiling panel, cell-based, JC-1 fluorescence, basal, 24 h, 100 nL (AID 1138).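 Further: A549 lung adenocarcinoma cells under basal conditions with no added stimulus; test concentration not given here.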 The settings on record: higher = more signal.
In another experiment the test system is Lefty1. In words: Lefty1 binders on small-molecule microarrays, primary screen, biochemical, small-molecule microarray, 635/667 nm fluorescence (AID 1139). To be noted: small-molecule microarray binding, fluorescence 635/667; higher = more signal.
In experiment [8] the test system is wheat germ agglutinin (Triticum aestivum), Alexa647-labelled. In words: wheat germ agglutinin binders on compound microarrays, profiling panel, artefact control for SMM control-protein annotation, biochemical, small-molecule microarray, 635/667 nm fluorescence (AID 1140).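 Further: score merges 667 nm feature emission with signal to noise over triplicate slides.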 The settings on record: WGA-A647 binding, 635 nm fluorescence, higher = more signal.
Experiment [9] addresses Luciferin 4-monooxygenase (Photinus pyralis) (UniProt P08659). In words: firefly luciferase enzyme inhibitors, primary screen, biochemical, luminescence, purified enzyme, 2006 set (AID 1141).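 Further: cell-free assay with purified firefly luciferase at 100 ng per well in PBS; test concentration not given here.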 To be noted: SteadyGlo luminescence, 30 min, higher = more signal, called active from +8 up or from −8 down.
For experiment [10], the system named is Wnt5a (protein binding on small-molecule microarray). In words: Wnt5a binders on small-molecule microarray, primary screen, biophysical, 635/667 nm fluorescence (AID 1142).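 Further: fluorescence read at 667 nm with signal to noise per printed feature.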 To be noted: 635 nm fluorescence, higher = more signal.
A short description of experiment [11]: cell viability in Huh7 cells, primary screen, cytotoxicity control for HCV replication inhibitor project, CellTiter-Glo luminescence, basal, 48 h (AID 1143).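 Further: Huh7 hepatoma cells carrying a hepatitis C replication reporter with no stimulus; test concentration not given here.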 The settings on record: Huh7 HCV replicon, higher = more signal, called active from +8 up or from −8 down. On the technique in general: Cellular ATP, detected with luciferase, serves as a proxy for viable cell number.

The nature of experiment [12]: P. aeruginosa biofilm formation inhibitors, primary screen, PAO1 strain, BacTiter-Glo luminescence, LB-PBS (AID 1144). The settings on record: 12 h, higher = more signal.
Experiment [13] is described as follows: CREB reporter modulators without forskolin, primary screen, cell-based, PC12, CRE-LacZ reporter, unstimulated (AID 1145). To be noted: no forskolin, luminescence, 4.5 h, higher = more signal, called active from +8 up or from −8 down.
The nature of experiment [14]: CREB reporter modulators under forskolin, primary screen, cell-based, PC12, CRE-LacZ reporter, forskolin-stimulated (AID 1146).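 Further: PC12 cells with 6xCRE LacZ reporter stimulated by forskolin 10 µM; beta-galactosidase reporter signal reflecting CREB driven transcription.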 To be noted: luminescence, 4.5 h, higher = more signal, called active from +8 up or from −8 down.
Experiment [15] deals with Streptavidin (Streptomyces avidinii) (UniProt P22629). In words: streptavidin binders on small-molecule microarray, primary screen, artefact control for SMM compound annotation, biophysical, 635/667 nm fluorescence (AID 1147).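 Further: signal reflects streptavidin binding to arrayed compounds as a control protein.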 The settings on record: streptavidin binding, higher = more signal.
Experiment [16] is described as follows: small-molecule binders of probe aInhba, primary screen, biochemical, small-molecule microarray, 635/667 nm fluorescence (AID 1148).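 Further: score merges 667nm spot fluorescence with signal-to-noise for antibody binding to printed compounds.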 The settings on record: higher = more signal.
Experiment [17] concerns the target Torsin-1A (Homo sapiens) (UniProt O14656). In words: torsin A binders from cell lysate, primary screen, small-molecule microarray, wild-type, 635/667 nm (AID 1149). To be noted: COS7 hTOR1A-WT lysate, 635 nm fluorescence, higher = more signal.
Experiment [18] shares this target. In words: small-molecule binders of mutant TOR1A in lysate, primary screen, cell lysate, small-molecule microarray, COS7 lysate, 635/667 nm fluorescence (AID 1150).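 Further: score pools 667 nm emission and signal to noise measuring lysate protein binding.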 To be noted: COS7 hTOR1A mutant lysate, 635 nm fluorescence, higher = more signal.
Experiment [19] deals with Sonic hedgehog protein (Shh). In words: small-molecule binders of Shh protein, primary screen, biochemical, small-molecule microarray, 635/667 nm fluorescence (AID 1151).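 Further: Shh protein binding to compounds spotted on small-molecule microarray slides; score combines spot fluorescence intensity with signal-to-noise across triplicate slides.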 To be noted: small-molecule microarray binding, 635 nm fluorescence; higher = more signal.

Chain of Torsin-1A (Homo sapiens) (O14656 whole entry, looked up): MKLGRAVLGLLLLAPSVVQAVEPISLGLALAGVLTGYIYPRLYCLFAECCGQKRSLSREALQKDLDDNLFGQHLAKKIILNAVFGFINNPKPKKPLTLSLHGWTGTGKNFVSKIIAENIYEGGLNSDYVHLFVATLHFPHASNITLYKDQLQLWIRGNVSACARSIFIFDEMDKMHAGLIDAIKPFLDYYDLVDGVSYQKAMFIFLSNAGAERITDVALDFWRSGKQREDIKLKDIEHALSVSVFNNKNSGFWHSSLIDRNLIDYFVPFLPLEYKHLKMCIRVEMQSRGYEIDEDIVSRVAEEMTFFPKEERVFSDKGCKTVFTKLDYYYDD
Chain of Streptavidin (Streptomyces avidinii) (P22629 whole entry, looked up): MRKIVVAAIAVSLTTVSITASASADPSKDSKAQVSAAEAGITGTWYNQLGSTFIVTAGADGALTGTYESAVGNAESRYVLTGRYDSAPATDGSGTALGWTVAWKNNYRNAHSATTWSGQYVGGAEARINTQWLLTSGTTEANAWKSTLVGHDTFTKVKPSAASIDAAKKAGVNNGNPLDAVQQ
Chain of Fibroblast growth factor 2 (Homo sapiens) (P09038 whole entry, looked up): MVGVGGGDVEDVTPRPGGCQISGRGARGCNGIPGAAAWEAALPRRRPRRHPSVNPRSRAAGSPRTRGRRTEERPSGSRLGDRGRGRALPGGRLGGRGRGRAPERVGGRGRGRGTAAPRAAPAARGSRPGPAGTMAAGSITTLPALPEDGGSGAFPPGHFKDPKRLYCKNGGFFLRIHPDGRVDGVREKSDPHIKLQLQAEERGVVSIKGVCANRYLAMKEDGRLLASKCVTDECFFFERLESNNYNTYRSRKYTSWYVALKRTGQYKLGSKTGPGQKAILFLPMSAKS
Chain of Luciferin 4-monooxygenase (Photinus pyralis) (P08659 whole entry, looked up): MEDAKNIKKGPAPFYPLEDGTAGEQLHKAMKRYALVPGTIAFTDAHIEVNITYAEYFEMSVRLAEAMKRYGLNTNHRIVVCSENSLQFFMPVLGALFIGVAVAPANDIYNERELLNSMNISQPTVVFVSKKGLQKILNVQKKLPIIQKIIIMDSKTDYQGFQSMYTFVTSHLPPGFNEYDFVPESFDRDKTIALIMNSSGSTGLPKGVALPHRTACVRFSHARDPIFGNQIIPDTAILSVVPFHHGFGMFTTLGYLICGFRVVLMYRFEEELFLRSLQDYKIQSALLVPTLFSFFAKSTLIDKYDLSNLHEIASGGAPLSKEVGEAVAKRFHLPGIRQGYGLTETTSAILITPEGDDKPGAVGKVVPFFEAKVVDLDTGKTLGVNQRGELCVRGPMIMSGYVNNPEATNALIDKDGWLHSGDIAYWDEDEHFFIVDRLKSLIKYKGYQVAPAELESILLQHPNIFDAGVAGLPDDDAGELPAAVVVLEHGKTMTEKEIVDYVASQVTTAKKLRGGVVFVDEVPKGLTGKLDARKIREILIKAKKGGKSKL
Chain of Focal adhesion kinase 1 (Homo sapiens) (Q05397 whole entry, looked up): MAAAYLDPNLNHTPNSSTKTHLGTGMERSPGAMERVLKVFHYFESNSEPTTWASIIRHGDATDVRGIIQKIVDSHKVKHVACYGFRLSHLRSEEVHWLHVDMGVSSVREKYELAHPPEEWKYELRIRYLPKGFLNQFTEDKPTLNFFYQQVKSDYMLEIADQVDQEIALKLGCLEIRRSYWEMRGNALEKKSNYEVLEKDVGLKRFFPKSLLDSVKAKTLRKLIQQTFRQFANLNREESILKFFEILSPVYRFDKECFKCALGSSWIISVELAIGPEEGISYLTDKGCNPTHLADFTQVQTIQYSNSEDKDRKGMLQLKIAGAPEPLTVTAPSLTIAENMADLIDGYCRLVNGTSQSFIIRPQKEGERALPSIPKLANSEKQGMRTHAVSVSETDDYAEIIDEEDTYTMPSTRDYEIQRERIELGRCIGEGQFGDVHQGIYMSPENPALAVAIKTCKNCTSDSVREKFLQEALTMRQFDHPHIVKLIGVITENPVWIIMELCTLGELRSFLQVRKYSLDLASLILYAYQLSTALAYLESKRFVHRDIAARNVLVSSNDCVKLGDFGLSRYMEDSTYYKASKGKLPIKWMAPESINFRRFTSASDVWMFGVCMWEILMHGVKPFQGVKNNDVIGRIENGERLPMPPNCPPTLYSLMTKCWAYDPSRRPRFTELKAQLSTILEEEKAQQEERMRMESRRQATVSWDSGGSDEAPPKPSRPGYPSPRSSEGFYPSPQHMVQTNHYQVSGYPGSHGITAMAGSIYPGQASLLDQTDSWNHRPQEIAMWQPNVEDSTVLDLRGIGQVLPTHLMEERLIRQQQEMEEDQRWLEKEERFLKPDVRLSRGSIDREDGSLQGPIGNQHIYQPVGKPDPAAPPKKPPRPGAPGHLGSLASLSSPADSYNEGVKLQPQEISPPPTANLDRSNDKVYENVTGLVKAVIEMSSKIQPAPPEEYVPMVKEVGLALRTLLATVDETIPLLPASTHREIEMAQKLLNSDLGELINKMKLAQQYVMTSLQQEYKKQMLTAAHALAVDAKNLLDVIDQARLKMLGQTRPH
Chain of Follistatin (Homo sapiens) (P19883 whole entry, looked up): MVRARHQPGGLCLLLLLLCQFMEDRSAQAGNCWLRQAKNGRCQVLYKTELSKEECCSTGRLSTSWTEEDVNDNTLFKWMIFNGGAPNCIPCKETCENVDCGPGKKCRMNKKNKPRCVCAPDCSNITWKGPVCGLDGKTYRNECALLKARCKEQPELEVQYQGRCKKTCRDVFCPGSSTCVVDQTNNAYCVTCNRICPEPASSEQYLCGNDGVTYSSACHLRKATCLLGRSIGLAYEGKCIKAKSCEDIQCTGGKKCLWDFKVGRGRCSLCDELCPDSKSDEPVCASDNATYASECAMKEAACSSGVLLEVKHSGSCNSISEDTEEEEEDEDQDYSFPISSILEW

For the compound `CCN(CC)c1ccc(N2CC=CC34O[C@@H]5/C=C\CCCOC(=O)C5[C@H]3C(=O)N(CCCO)[C@@H]4C2=O)cc1` (stereo not given in full), the composite z-score is 1.54 in experiment [1]; -0.231 in experiment [2]; -0.426 in [3]; -0.928 in [4]; -1.05 in experiment [5]; -0.942 in [6]. Further, the composite z-score in the experiment on Lefty1 is -0.5; in [8], -0.137; in experiment [10] it was -0.674; in [15], -1.12; in experiment [16], -0.157; with Torsin-1A (Homo sapiens) [17], -1.94. Moreover, the figures for the composite z-score (with Torsin-1A (Homo sapiens) [18]; in experiment [19]) were -1.45 and -0.18, respectively. Moreover, the z-score in experiment [7] is 0.614; in experiment [9], -0.826 (inactive); in experiment [11], 0.273 (inactive); in experiment [12], 2.24 (inactive); in experiment [13], -0.212 (inactive); in [14], -0.473 (inactive).
For the compound `O=C(NCC(O)CO)[C@@]1(Cc2ccccc2)COC(c2ccc(OCCCO)cc2)=N1` (stereo not given in full), the composite z-score in experiment [1] was 0.0139; in experiment [2] it was 0.0528; in experiment [3], 0.216; in experiment [4], 0.531; in experiment [5] it was -0.453; in experiment [6] it was 0.0393. The composite z-score in the experiment with Lefty1 is -0.743; in experiment [8] it was 0.488; in experiment [10], 0.0149; in experiment [15], -0.131; in experiment [16], 0.124; with Torsin-1A (Homo sapiens) [17], -0.0598. For the same compound, the values for the composite z-score (in the experiment with Torsin-1A (Homo sapiens) [18]; in experiment [19]) were 0.0184 and -0.342, respectively. In addition, the z-score is -0.165 in experiment [7]; 0.37 (inactive) in experiment [9]; -0.0858 (inactive) in experiment [11]; 0.741 (inactive) in [12]; 0.895 (inactive) in experiment [13]; -0.18 (inactive) in experiment [14].
Regarding `O=C(NCc1ccccc1)[C@@H]1c2ccccc2C(=O)N(Cc2cc(F)cc(C(F)(F)F)c2)[C@H]1c1ccc(CO)cc1`, the composite z-score in experiment [1] was 2.54; in experiment [2], 1.19; in experiment [3] it was 0.187; in [4], 0.571; in experiment [5], 1.27; in [6], 0.339. For the same compound, the composite z-score amounted to 0.61 in the experiment with Lefty1; 0.144 in experiment [8]; 0.0748 in experiment [10]; 0.0709 in [15]; 0.0227 in [16]; 0.484 in the experiment with Torsin-1A (Homo sapiens) [17]. Also, the composite z-score came out at 0.426 with Torsin-1A (Homo sapiens) [18] and 1.15 in experiment [19]. The z-score in [7] is 1.45; in [9] it was -1.13 (inactive); in experiment [11], -1.26 (inactive); in [12], 0.339 (inactive); in experiment [13] it was -0.0888 (inactive); in [14] it was -1.61 (inactive).
Take `Cc1ccccc1/C=C/C=O`: the composite z-score was -0.0248 in experiment [1]; -1.29 in experiment [2]; -0.3 in experiment [3]; -2.75 in [4]; -0.0561 in experiment [5]; -0.134 in experiment [6]. Moreover, the composite z-score was -0.234 with Lefty1; -0.604 in [8]; -0.373 in experiment [10]; -0.943 in experiment [15]; -0.137 in experiment [16]; -1.41 with Torsin-1A (Homo sapiens) [17]. Moreover, the composite z-score with Torsin-1A (Homo sapiens) [18] was -0.62; in experiment [19] it was -0.0373. The z-score in experiment [7] was 0.795; in experiment [9], 0.702 (inactive); in experiment [11] it was -0.042 (inactive); in experiment [12] it was -0.242 (inactive); in experiment [13], -0.204 (inactive); in experiment [14], 0.834 (inactive).
With `CC1CC/C=C\[C@H]2OC34C=CCN(CCN5CCOCC5)C(=O)[C@H]3N(CCCCCO)C(=O)[C@@H]4C2C(=O)O1` (stereo not given in full), the composite z-score was -0.417 in experiment [1]; -1.44 in [2]; -0.197 in [3]; -1.2 in experiment [4]; -0.381 in [5]; -0.206 in experiment [6]. Besides, the composite z-score with Lefty1 was -0.376; in experiment [8] it was -0.577; in experiment [10], 0.06; in experiment [15], -0.488; in [16], -0.327; with Torsin-1A (Homo sapiens) [17] it was -0.0591. The values for the composite z-score (with Torsin-1A (Homo sapiens) [18]; in experiment [19]) were -0.352 and 0.322, respectively. Moreover, the z-score in experiment [7] was -0.485; in [9] it was -0.115 (inactive); in [11] it was 0.362 (inactive); in experiment [12], 0.658 (inactive); in [13] it was 0.0645 (inactive); in experiment [14], 0.259 (inactive).
